The results in this text go back to PubChem BioAssay (NCI).

This is part of a sample that, as a whole, favours compounds with a hit. Of some 83,000 tested, about 20% had one in any assay.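 Single-concentration screen, 48 h exposure, 96-well plates. Endpoint: percent growth. Below 10 = active.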 Values without a mark were called inactive. The source made the active and inactive calls.

Test systems include SR leukemia; RPMI-8226 leukemia; OVCAR-8 ovarian; OVCAR-5 ovarian; OVCAR-4 ovarian; SK-OV-3 ovarian; IGROV1 ovarian; OVCAR-3 ovarian; HS 578T breast; NCI/ADR-RES ovarian; T-47D breast; BT-549 breast; MDA-MB-435 melanoma; SW-620 colon; MCF7 breast; HCT-116 colon; HCC-2998 colon; KM12 colon.
What all share (experiment): NCI-60 one-dose screen, 48 h (100 = growth as untreated, 0 = no growth, -100 = all killed)
Holding throughout (details): 10 µM unless noted

As for `Cn1cc(-c2nc(N)nnc2-c2c[nH]c3ccccc23)c2cc(Br)ccc21`, the growth with SR leukemia is 26.7%; in the experiment with RPMI-8226 leukemia, 12.9%; in the experiment with OVCAR-8 ovarian it was 33%; in the experiment with OVCAR-5 ovarian, 55.1%; with OVCAR-4 ovarian it was 74.1%; in the experiment with SK-OV-3 ovarian, 29.7%. Also, the growth in the experiment on IGROV1 ovarian is 30.5%; in the experiment with OVCAR-3 ovarian it was 16.9%; in the experiment on HS 578T breast, 2.13% (active); in the experiment on NCI/ADR-RES ovarian, 20.2%; with T-47D breast it was 31.2%; in the experiment on BT-549 breast, 32.9%. In addition, the growth in the experiment on MDA-MB-435 melanoma is -37.6% (active); in the experiment with SW-620 colon, 18.2%; in the experiment on MCF7 breast, 18.1%; with HCT-116 colon, 20.3%; with HCC-2998 colon it was 57.6%; in the experiment on KM12 colon it was 18.1%.

Regarding `COc1ccc(-c2nc3ccc(-c4nnc(SCC(=O)Nc5ccc(C(=O)/C=C/c6ccc(Cl)cc6)cc5)o4)cc3[nH]2)cc1`, the growth is 68.2% in the experiment on SR leukemia; 79.9% in the experiment with RPMI-8226 leukemia; 105% in the experiment with OVCAR-8 ovarian; 99.4% in the experiment with OVCAR-5 ovarian; 103% with OVCAR-4 ovarian; 112% in the experiment on SK-OV-3 ovarian. Moreover, the growth was 87.2% with IGROV1 ovarian; 113% in the experiment on OVCAR-3 ovarian; 90.6% in the experiment on HS 578T breast; 107% in the experiment on NCI/ADR-RES ovarian; 92.8% in the experiment with T-47D breast; 98.2% in the experiment with BT-549 breast. In addition, the growth with MDA-MB-435 melanoma was 99.3%; with SW-620 colon it was 97%; in the experiment on MCF7 breast, 78%; with HCT-116 colon, 100%; in the experiment on HCC-2998 colon it was 115%; with KM12 colon, 103%.

For `C=C(C=O)[C@@H]1CC[C@]2(COC(C)=O)CC[C@]3(C)C(CC[C@@H]4[C@@]5(C)CC[C@H](OC(C)=O)C(C)(C)[C@@H]5CC[C@]43C)[C@@H]12` (stereo partly specified), the growth in the experiment with SR leukemia was -25.8% (active); in the experiment on RPMI-8226 leukemia it was -18.4% (active); in the experiment with OVCAR-8 ovarian, 15.3%; in the experiment with OVCAR-5 ovarian, 15.1%; with OVCAR-4 ovarian it was 16.2%; in the experiment on SK-OV-3 ovarian it was 50.3%. Also, the growth in the experiment on IGROV1 ovarian was -32.8% (active); in the experiment on OVCAR-3 ovarian it was -71.6% (active); in the experiment with HS 578T breast, -11.6% (active); with NCI/ADR-RES ovarian, 1.48% (active); in the experiment on T-47D breast it was 4.4% (active); with BT-549 breast, 11.1%. Moreover, the growth with MDA-MB-435 melanoma is -13.6% (active); in the experiment with SW-620 colon it was 0.204% (active); in the experiment on MCF7 breast, -33.5% (active); in the experiment on HCT-116 colon, -58.4% (active); in the experiment on HCC-2998 colon, -63% (active); in the experiment with KM12 colon, -40.8% (active).

For `COc1cc(-c2ccc3ncnc(NCc4ccccc4)c3c2)cnc1OC`, the growth in the experiment on SR leukemia was 62.1%; with RPMI-8226 leukemia it was 34.5%; with OVCAR-8 ovarian, 70.7%; in the experiment on OVCAR-5 ovarian, 28.9%; in the experiment on OVCAR-4 ovarian it was 65.3%; with SK-OV-3 ovarian, 43.2%. Further, the growth in the experiment with IGROV1 ovarian was -31.8% (active); in the experiment with OVCAR-3 ovarian, 43.4%; with HS 578T breast, 20%; in the experiment on NCI/ADR-RES ovarian, 68.3%; in the experiment on T-47D breast, 2.37% (active); with BT-549 breast it was 57.2%. Further, the growth in the experiment on MDA-MB-435 melanoma is 77.1%; in the experiment on SW-620 colon it was 74.6%; in the experiment with MCF7 breast, 27%; with HCT-116 colon, 78.1%; with HCC-2998 colon, 73.2%; with KM12 colon it was 95.2%.

For the molecule `CN1CCN(Cc2ccc(NC(=O)c3cncc(C#Cc4cnc5ccc(OCC(C)(C)O)nn45)c3)cc2C(F)(F)F)CC1`, the growth in the experiment with SR leukemia is -7.52% (active); in the experiment with RPMI-8226 leukemia, -27.6% (active); with OVCAR-8 ovarian, 6.58% (active); in the experiment with OVCAR-5 ovarian it was -3.05% (active); with OVCAR-4 ovarian, -2.05% (active); with SK-OV-3 ovarian, -13.3% (active). Further, the growth with IGROV1 ovarian was -17.3% (active); in the experiment on OVCAR-3 ovarian it was -56.5% (active); in the experiment with HS 578T breast, -36.9% (active); with NCI/ADR-RES ovarian, 33.9%; with T-47D breast it was -17.6% (active); in the experiment with BT-549 breast, -20.1% (active). The growth is -86.8% (active) with MDA-MB-435 melanoma; -16.1% (active) with SW-620 colon; -66.3% (active) in the experiment with MCF7 breast; -51% (active) in the experiment on HCT-116 colon; -34.3% (active) with HCC-2998 colon; 1.72% (active) with KM12 colon.

As to `C=CCOc1cccc(/C=C2\SC(=S)N(C3CC(=O)N(c4ccc(Br)cc4)C3=O)C2=O)c1` (stereo unspecified), the growth with SR leukemia is 93.7%; in the experiment on RPMI-8226 leukemia, 96.4%; with OVCAR-8 ovarian, 99.9%; in the experiment with OVCAR-5 ovarian, 108%; in the experiment with OVCAR-4 ovarian it was 109%; in the experiment with SK-OV-3 ovarian, 88%. For the same molecule, the growth was 103% in the experiment with IGROV1 ovarian; 108% in the experiment with OVCAR-3 ovarian; 106% in the experiment on HS 578T breast; 99.9% in the experiment with NCI/ADR-RES ovarian; 95.9% in the experiment with T-47D breast; 109% with BT-549 breast. Further, the growth was 109% in the experiment with MDA-MB-435 melanoma; 108% with SW-620 colon; 90.7% in the experiment on MCF7 breast; 100% with HCT-116 colon; 115% in the experiment with HCC-2998 colon; 97.6% with KM12 colon.

For `COc1ccc(NC(=O)Nc2ccc3c(ccn3C(=O)c3cccc(F)c3)c2)cc1`, the growth with SR leukemia was 42.7%; in the experiment with RPMI-8226 leukemia, 78.9%; with OVCAR-8 ovarian it was 89.1%; with OVCAR-5 ovarian, 62.3%; in the experiment on OVCAR-4 ovarian it was 48.1%; in the experiment with SK-OV-3 ovarian, 106%. Also, the growth with IGROV1 ovarian was 69.1%; in the experiment on OVCAR-3 ovarian it was 13.5%; in the experiment on HS 578T breast it was 31.6%; in the experiment with NCI/ADR-RES ovarian, 65.5%; in the experiment on T-47D breast, 75.9%; with BT-549 breast, 76.2%. The growth in the experiment on MDA-MB-435 melanoma is 74.9%; with SW-620 colon, 60.2%; in the experiment on MCF7 breast, 60.4%; in the experiment on HCT-116 colon it was 45.8%; with HCC-2998 colon, 86.8%; with KM12 colon, 53%.
